{"source": "PubChem BioAssay AID431", "about": "(Sanford-Burnham Center for Chemical Genomics, 2006)", "note": "Among all 63,000 compounds or so, about 1,100 (1.7%) were called active. Shown is part of a subset that was picked to be rich in actives. Potency and affinity values are given separately. A number with no mark means an inactive call.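 The calls were made as follows: active = compounds whose percent cytotoxicity in the single-dose primary screen, scaled between solvent and toxic-drug controls, exceeds 50; inactive = the rest.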"}
{"test": "viability loss of HPDE-C7K cells – cell-based, fluorescence, HTS, primary screen (AID 431);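 also: 0% = DMSO solvent wells and 100% = doxorubicin-treated wells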", "conditions": "HPDE-C7K KRASV12 cells, Alamar Blue viability, 48 h; at 10 µM; stronger effect = higher value"}
{"smiles": "CCOC(=O)N1CCN(C(=O)c2ccc3c(c2)sc2nc(-c4ccc(OC)cc4)cn23)CC1", "cytotoxicity": "19%"}
{"smiles": "COc1ccc(CCNC(=O)CSc2nnc(-c3cccc(C)c3)o2)cc1OC", "cytotoxicity": "-3.4%"}
{"smiles": "Cc1oc(C)c2c(=O)ccc3c(c12)OC(N)=C(C#N)C3c1ccccc1", "note": "(configuration not stated)", "cytotoxicity": "-7.8%"}
{"smiles": "Cc1c(C(=O)OCC2CCCO2)[nH]c2c1C(=O)CC(c1ccco1)C2", "note": "(configuration not stated)", "cytotoxicity": "53.3% (active)"}
{"smiles": "CCOC(=O)N1CCC(NC(=O)Cn2c3c(c(-c4ccccc4Cl)cc2=O)CCC3)CC1", "cytotoxicity": "4.9%"}
{"smiles": "COC(=O)Cc1ccc(NC(=O)c2ccc(Br)o2)cc1", "cytotoxicity": "8.9%"}
{"smiles": "O=C(CCSc1nc(-c2ccco2)cc(C(F)(F)F)n1)NCC1CCCO1", "note": "(configuration not stated)", "cytotoxicity": "3.2%"}
{"smiles": "COc1ccc(S(=O)(=O)Cc2ccc(C(=O)N3CCN(c4cccc(C)c4C)CC3)o2)cc1", "cytotoxicity": "48.2%"}
{"smiles": "CN(C)c1ccc(C(=O)c2ccc(N(C)C)c(N)c2)cc1N", "cytotoxicity": "46%"}
{"smiles": "Cc1nnc(SCCn2c(N3CCN(C)CC3)nc3c2c(=O)[nH]c(=O)n3C)s1", "cytotoxicity": "-9.9%"}
{"smiles": "Cc1ccc2c(c1)N(CCC(=O)NCc1ccc3c(c1)OCO3)C(=O)CO2", "cytotoxicity": "-4.5%"}
{"smiles": "CCOC(=O)C1=C(CSc2nc(C)cc(C)c2C#N)OC(N)=C(C#N)C1c1cccs1", "note": "(configuration not stated)", "cytotoxicity": "-2.2%"}
{"smiles": "C=C(C)COc1ccc(-c2nc(N)ncc2Oc2ccccc2OC)c(O)c1", "cytotoxicity": "-4.5%"}
{"smiles": "N#CC1=C(N)Oc2n[nH]c(-c3cccs3)c2C1c1ccsc1", "note": "(configuration not stated)", "cytotoxicity": "-8.3%"}
{"smiles": "Cc1cc(C)n(CC(O)COCc2ccco2)n1", "note": "(configuration not stated)", "cytotoxicity": "-7.5%"}
{"smiles": "CCOC(=O)C1CCN(c2c(N(C)Cc3ccco3)c(=O)c2=O)CC1", "cytotoxicity": "11%"}
{"smiles": "O=C(CCC(=O)N(CC(=O)NC1CCCCC1)c1ccc2c(c1)OCO2)Nc1ccccn1", "cytotoxicity": "-8.1%"}
{"smiles": "Cc1nn(C)cc1C1C2=C(CC(C)(C)CC2=O)OC2=C1C(=O)CC(C)(C)C2", "cytotoxicity": "2.9%"}
{"smiles": "COc1cc2c(=O)n(Cc3ccccc3)c(=O)n(CC(=O)NCc3ccco3)c2cc1OC", "cytotoxicity": "5.4%"}
{"smiles": "CCN(CC)CCCNC(=O)Cn1cc2c(n1)CCC(C)C2", "note": "(configuration not stated)", "cytotoxicity": "3.7%"}
{"smiles": "Cc1ccc(-c2cc(-c3ccc(Cl)cc3)c(C#N)c(N)n2)o1", "cytotoxicity": "74.2% (active)"}
{"smiles": "Cc1cccc(N2CCN(C(=O)C3CCCN(S(=O)(=O)c4cccc5cccnc45)C3)CC2)c1C", "note": "(configuration not stated)", "cytotoxicity": "24.5%"}
{"smiles": "CCN(CC)S(=O)(=O)c1cccc(-c2nnc(SCC(=O)NC)n2CCc2ccccc2)c1", "cytotoxicity": "-3%"}
{"smiles": "O=C(Nc1ccc(N2CCN(C(=O)c3ccco3)CC2)c(Cl)c1)c1cccs1", "cytotoxicity": "-1%"}
{"smiles": "Cc1ccc(C2C=C(c3ccccc3OC(F)F)Nc3ncnn32)cc1", "note": "(configuration not stated)", "cytotoxicity": "-1.8%"}
{"smiles": "O=C(NCCc1cn2ccccc2n1)c1ccc(Br)o1", "cytotoxicity": "-1.7%"}
{"smiles": "CCn1c(C(=O)NCc2ccccn2)cc2sccc21", "cytotoxicity": "-5.6%"}
{"smiles": "Nc1nc(-c2ccc3c(c2)OCCO3)cs1", "cytotoxicity": "-0.3%"}
{"smiles": "O=C(c1cc(-c2cccs2)on1)N1CCN(c2ccccc2)CC1", "cytotoxicity": "50.8% (active)"}
{"smiles": "CCCCN(CC)S(=O)(=O)N1CCC(C(=O)NCc2ccc(F)cc2)CC1", "cytotoxicity": "-8.2%"}
{"smiles": "c1ccc(Cn2nnnc2C(c2cccs2)N2CCOCC2)cc1", "note": "(configuration not stated)", "cytotoxicity": "-11.8%"}
{"smiles": "CS(=O)(=O)N(CC(=O)N1CCC(C(N)=O)CC1)c1ccc(Oc2ccccc2)cc1", "cytotoxicity": "4.5%"}
{"smiles": "O=C(NCC12CC3CC(CC(C3)C1)C2)c1nc2ncccn2n1", "cytotoxicity": "7.1%"}
{"smiles": "Cc1cc(C(=O)NCCCN2CCN(C3CCCCC3)CC2)n(-c2ccccc2)n1", "cytotoxicity": "-1%"}
{"smiles": "C=CCNc1nnc(SC2CC(=O)N(c3ccc(OC)cc3)C2=O)s1", "note": "(configuration not stated)", "cytotoxicity": "77.3% (active)"}
{"smiles": "CCOC(=O)C1CCCN(CCC(C)c2ccccc2)C1", "note": "(configuration not stated)", "cytotoxicity": "20.5%"}
{"smiles": "COc1cccc(N2CCN(C(=O)CCn3c(=S)[nH]c4cc5c(cc4c3=O)OCO5)CC2)c1", "cytotoxicity": "-4.3%"}
{"smiles": "Cc1cc(O)c(-c2n[nH]c3c2C(c2cccc(O)c2)N(Cc2cccnc2)C3=O)cc1Cl", "note": "(configuration not stated)", "cytotoxicity": "9.3%"}
{"smiles": "CCOc1nc(-c2ccccc2)ccc1-c1noc(-c2ccc(OC)c(OC)c2)n1", "cytotoxicity": "20.5%"}
{"smiles": "CCOC(=O)c1c(N)sc(C(=O)N2CCOCC2)c1C", "cytotoxicity": "-10.1%"}
{"smiles": "COc1ccc(/C(O)=C2/C(=O)C(=O)N(CCCC(=O)O)C2c2ccc(OC)c(OC)c2)cc1", "note": "(configuration not stated)", "cytotoxicity": "-0.6%"}
{"smiles": "COc1cc(NS(=O)(=O)c2ccc(OC)c(C)c2C)c(OC)cc1Cl", "cytotoxicity": "64.1% (active)"}
{"smiles": "O=C(c1c(Cl)nc2sccn12)N(C(=O)c1c(Cl)nc2sccn12)c1ccc(Cl)cn1", "cytotoxicity": "16%"}
{"smiles": "O=C(Oc1cccc2cccnc12)c1cccc(-n2cnnn2)c1", "cytotoxicity": "23.3%"}
{"smiles": "N#Cc1c(/N=C/N2CCCC2)oc(-c2ccccc2)c1-c1ccccc1", "cytotoxicity": "15.9%"}
{"smiles": "O=C(Nc1cccc(NC(=O)N2CCN(c3ccccc3)CC2)c1)N1CCN(c2ccccc2)CC1", "cytotoxicity": "61.3% (active)"}
{"smiles": "CSc1nnc2n(CCc3ccccc3)c(=O)c3c4c(sc3n12)CCCC4", "cytotoxicity": "15.3%"}
